Laboratory results taken from PubChem BioAssay AID1159580 (chemical genetic matrix, 2015).
Screen size: about 5,500 compounds; about 2,000 (36%) were called active. Not shown: some 18% with an inconclusive outcome. No stated cut-off is given here; in the data, active means normalized growth mostly below about 0.91 (no sharp cut-off); inconclusive means no clear call, values can overlap the other calls; inactive means mostly above about 0.92. This is one part of the list.

Experiment: chemical genetic growth profiling, strain panel (AID 1159580);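 further: tested at 20 µM; growth read once vehicle control cultures reached saturation at 30 °C; 1 = growth at the plate median or of vehicle wells; lower values mean less growth of the strain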
Conditions: S. cerevisiae deletion strains, growth OD

Measured: normalized growth

C[C@]12CCC(=O)C=C1CC[C@@H]1[C@@H]2[C@@H](O)C[C@@]2(C)[C@H]1CC[C@]2(O)C(=O)CO
inactive: locus YAL013W, strain DEP1, hits give low values 1 | locus YAL040C, strain CLN3, hits give low values 0.989 | locus YCL061C, strain MRC1 (second series), hits give low values 1 | locus YDR150W, strain NUM1, hits give low values 0.993 | locus YDR363W, strain ESC2, hits give low values 1.02 | locus YER002W, strain NOP16, hits give low values 0.986 | locus YMR307W, strain GAS1, hits give low values 1.01 | locus YNL153C, strain GIM3, hits give low values 1.01 | locus YNL175C, strain NOP13, hits give low values 0.99 | locus YNL224C, strain SQS1, hits give low values 0.995 | locus YNL322C, strain KRE1, hits give low values 1 | locus YOR083W, strain WHI5 (second series), hits give low values 1.01

CC(=O)[C@@]12O[C@](C)(c3ccccc3)O[C@@H]1CC1C3CCC4=CC(=O)CC[C@]4(C)C3CC[C@@]12C (stereo not given in full)
inactive: locus YHR030C, strain SLT2, hits give low values 1.06 | locus YHR079C, strain IRE1, hits give low values 1.03 | locus YJL095W, strain BCK1, hits give low values 0.901 | locus YJR066W, strain TOR1, hits give low values 1.01 | locus YLR113W, strain HOG1, hits give low values 0.897 | locus YNL183C, strain NPR1, hits give low values 0.987 | locus YOR231W, strain MKK1, hits give low values 1 | locus YPL256C, strain CLN2, hits give low values 1.02
